From PubChem BioAssay
The list is not random: actives were taken first. Their share in the collection is about 3.6%.
BoNT-F LC inh: blocks Botulinum neurotoxin F light chain protease | Multiplex microsphere protease cleavage assay, flow cytometry | inhibition, % at 10 µM | actives 0.22% (n = 360,000) | AID 588497; in the data active = inhibition above about 35%, passing the limit was not always enough; inconclusive = no clear call, values can overlap the other calls; note: plate controls were buffer without enzyme for full effect and enzyme alone for no effect
Anthrax LF inh2: blocks Bacillus anthracis lethal factor protease. actives 0.12% (n = 360,000). inhibition, % at 10 µM. multiplex microsphere protease cleavage assay, LF; note: plate controls were buffer without enzyme for full effect and enzyme alone for no effect
Target sequence (P15917 whole entry, looked up): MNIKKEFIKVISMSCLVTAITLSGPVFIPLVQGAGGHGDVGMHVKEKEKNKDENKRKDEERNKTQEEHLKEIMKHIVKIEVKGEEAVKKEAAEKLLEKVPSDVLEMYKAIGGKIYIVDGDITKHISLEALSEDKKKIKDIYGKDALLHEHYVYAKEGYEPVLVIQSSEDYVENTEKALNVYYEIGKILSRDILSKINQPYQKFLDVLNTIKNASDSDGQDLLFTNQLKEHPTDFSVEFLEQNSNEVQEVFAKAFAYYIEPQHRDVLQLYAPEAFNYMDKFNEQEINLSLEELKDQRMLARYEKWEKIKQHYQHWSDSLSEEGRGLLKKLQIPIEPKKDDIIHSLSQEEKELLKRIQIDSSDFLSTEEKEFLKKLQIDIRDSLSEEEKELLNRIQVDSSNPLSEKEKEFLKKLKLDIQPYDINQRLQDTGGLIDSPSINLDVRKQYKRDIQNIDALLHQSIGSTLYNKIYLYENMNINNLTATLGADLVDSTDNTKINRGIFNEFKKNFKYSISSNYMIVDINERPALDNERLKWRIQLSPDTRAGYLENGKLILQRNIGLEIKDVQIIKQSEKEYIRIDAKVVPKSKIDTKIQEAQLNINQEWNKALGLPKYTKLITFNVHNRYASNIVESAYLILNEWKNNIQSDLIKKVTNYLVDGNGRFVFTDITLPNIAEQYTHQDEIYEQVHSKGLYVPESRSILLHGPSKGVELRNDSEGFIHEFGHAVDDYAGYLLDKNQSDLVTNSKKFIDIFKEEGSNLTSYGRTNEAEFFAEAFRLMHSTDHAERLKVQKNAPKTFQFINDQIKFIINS
BoNT-A LC inh2: inhibitors of Botulinum neurotoxin A light chain protease; multiplex microsphere protease substrate cleavage, flow cytometry; inhibition, % at 10 µM; actives 0.17% (n = 360,000); AID 588499; note: plate controls were buffer without enzyme for full effect and enzyme alone for no effect
Autofluor counter: counter-screen for toxin protease inhibitors: compound fluorescence; compound autofluorescence counterscreen, microsphere flow cytometry; stronger effect = higher value; fluorescence intensity (concentration not given with the values); actives 3.1% (n = 360,000); AID 624483; in the data active = fluorescence intensity above about 16000; inconclusive = no clear call, values can overlap the other calls
MazEF act: increases E. coli MazEF RNase cleavage of RNA. P0AE70. FAM/BHQ RNA-DNA oligo cleavage fluorescence, 5 h. activation, % at 20 µM. actives 0.32% (n = 350,000); in the data active = activation above about 50%
Numbers without * were called inactive; ? = inconclusive; / = no result shown. Cut-off read from the data, not from the text of the source, unless noted: active = inhibition above about 30%; inconclusive = no clear call, values can overlap the other calls; inactive = below that.

SMILES	BoNT-F LC inh	Anthrax LF inh2	BoNT-A LC inh2	Autofluor counter	MazEF act
O=S(=O)(c1ccc(S(=O)(=O)N(Cc2ccccc2)Cc2ccco2)cc1)N1CCCC1	-4.0	-4.0	-4.0	16963*	-29.9
O=C(NCC(=O)N(c1ccc(F)cc1)C(C(=O)NC1CCCC1)c1ccncc1)c1ccco1 (stereo not given)	3.8	0.8	-0.3	5172	-6.2
CCC(=O)N(Cc1ccc(C)cc1)Cc1cc2cc3c(cc2[nH]c1=O)OCO3	-2.3	-3.0	-1.7	23631*	-22.0
COc1ccccc1C(=O)C1Nc2ccccc2-c2nnc(SC)nc2O1 (stereo not given)	7.3	1.9	3.8	21854*	5.6
Cc1cc(C)nc(N2CCCC(C(=O)Nc3cc(F)ccc3C)C2)n1 (stereo not given)	2.2	-2.8	2.5	22529*	4.6
Cc1cc(C)n2nc(C(=O)Nc3ccc4c(c3)OCO4)cc2n1	0.5	-5.1	2.5	22219*	-3.3
CC(=O)Oc1ccc(C23c4ccccc4C2(OC(C)=O)c2cc(OC(C)=O)ccc23)cc1 (stereo not given)	-11.8	-2.4	0.4	3657	39.2
Cc1cc(NC(=O)c2cnn3cccnc23)no1	3.0	1.5	1.1	12933	-3.7
Cc1cc(C)n2nc(SCC(=O)NC3CCCCC3)nc2n1	-4.2	0.2	0.3	5827	7.3
CSc1ccc(C2C(C(=O)c3ccco3)=C(O)C(=O)N2c2nnc(SC)s2)cc1 (stereo not given)	-3.3	-2.4	-4.5	7823	186.8*
CCOc1ccc(NC(=O)CC2C(=O)N(c3ccccc3)C(=O)N2Cc2ccccn2)cc1 (stereo not given)	4.7	-1.0	?	22858*	3.6
CCOC(=O)Nc1c(C)n(C)n(-c2ccccc2)c1=O	10.0	-12.1	11.6	19722*	2.7
CCOC(=O)CCCc1c[nH]c2ccccc12	4.0	-0.7	5.1	21767*	-7.4
O=C(CN1CCCCC1)N/N=C/c1ccc(Cl)cc1	/	/	/	/	11.1
CCOC(=O)c1c(NC(NC(=O)C(C)C)C(Cl)(Cl)Cl)sc2c1CCC2 (stereo not given)	47.0*	-4.1	4.1	2881	-10.5
Cc1cc2cc(C(c3nnnn3C3CCCC3)N(Cc3cccnc3)Cc3ccco3)c(=O)[nH]c2cc1C (stereo not given)	-0.5	0.8	0.4	10121	-10.2
Oc1ccc(-c2nc3cnccn3c2Nc2ccc3c(c2)OCCO3)cc1	-8.5	0.8	-0.9	5814	6.8
COc1cccc(CNc2ncc(Br)cc2Br)c1O	0.6	-0.2	-0.3	3394	-18.2
O=C(O)COc1ccc2c3c(c(=O)oc2c1)CCCC3	4.8	0.3	-0.1	4477	8.9
Cn1cnc([N+](=O)[O-])c1NCc1ccccc1	40.0*	?	7.4	3764	-13.3
C/C(=C1\SC(N2CCOCC2)=NC1=O)c1ccccc1	-1.5	-10.3	-0.8	9566	-4.3
O=S(=O)(c1cccs1)n1cccn1	-7.8	-3.6	0.1	3505	5.9
CCSc1nnc(-c2ccc(S(=O)(=O)NCc3cccs3)cc2)o1	-3.7	-1.8	-0.9	20964*	-6.9
CCc1nnc(NC(=O)CSc2nc3cc4c(cc3cc2C)OCCO4)s1	0.3	-0.6	2.5	15848	55.4*
N#CCOc1coc(CN2CCN(c3ccccc3)CC2)cc1=O	4.0	1.4	1.4	5237	-22.1
SMILES	BoNT-F LC inh	Anthrax LF inh2	BoNT-A LC inh2	Autofluor counter	MazEF act
C=CCc1cccc2ccc(=O)oc12	37.0*	19.1	4.3	6128	0.7
CC1(C(=O)O)CCC(C(=O)NC2CCCCC2)C1(C)C (stereo not given)	13.4	1.2	0.6	5706	7.9
Cc1ccc(C)c(C(=O)Cn2ncc(Cl)c(Cl)c2=O)c1	-1.1	0.0	-0.1	2769	0.7
Cc1ccc(P(=O)(CC(=O)O)c2ccc(C)cc2)cc1	-6.7	-2.6	-3.0	24105*	1.2
O=C(Cn1cc([N+](=O)[O-])cn1)Nc1ccn(Cc2c(F)c(F)cc(F)c2F)n1	2.7	-1.6	?	23297*	7.8
Cn1c(-c2ccc3c(c2)OCO3)cnc1NCc1ccccc1	4.8	-7.9	2.2	22213*	1.6
CC(=NNC(=S)N1CCN(c2ccccn2)CC1)c1ccccn1	-43.2	-12.7	2.5	3019	11.2
O=C(NC1CCCCC1)C1CCN(C(=O)NCc2ccccc2)CC1	1.8	-2.5	0.9	16321*	2.0
O=C(NCc1ccccc1)c1ccc(S(=O)(=O)C(F)F)cc1	?	3.6	0.4	4193	8.8
CC(=NNC(=S)N1CCN(c2ccccn2)CC1)c1nccs1	29.9	31.4*	15.7	3551	11.9
Cc1cccc(NC(=O)CSCC(=O)Nc2sccc2C#N)c1	-1.3	-2.1	1.1	5102	-8.5
O=C1C(=O)N(CCCn2ccnc2)C(c2cccnc2)/C1=C(/O)c1ccc(F)cc1 (stereo not given)	-1.3	2.1	0.1	23173*	-2.9
CC(C)(O)P(C)(=O)c1ccccc1 (stereo not given)	-10.3	-8.7	0.2	3274	1.9
COc1ccccc1NC(=O)c1cc2cc(Br)ccc2cc1O	-33.0	2.1	-1.4	3569	0.3
C=CCc1cccc2cc(C(=O)NC(C)(C)C)c(=O)oc12	-9.5	-0.7	0.0	2128	1.2
CCCC1CCC(=NNS(=O)(=O)c2ccc(C)c([N+](=O)[O-])c2)CC1 (stereo not given)	2.3	-0.8	0.6	2022	47.3
CCCN(CCC)S(=O)(=O)c1ccc(NC(=O)Cc2cccs2)cc1	-5.2	-0.4	?	25405*	2.1
CCc1nnc(NC(=O)CSc2nnc(-c3ccccc3O)n2CC)s1	-3.0	-0.4	-3.6	25104*	-3.3
O=C(c1ccc2c(=O)n(Cc3ccccc3Cl)c(=S)[nH]c2c1)N1CCCC1	-1.7	-4.1	-1.8	6117	-1.6
O=C(Cn1nc(C(F)(F)F)c2c1CCCC2)N1CCOCC1	0.3	-0.2	-0.6	4776	-12.6
COc1cc(/C=N\NC(=O)c2cccnc2)ccc1OC(=O)c1ccccc1Cl	8.7	-2.1	1.3	5347	19.4
CCC(C)c1ccc(S(=O)(=O)N2CCN(C(=O)c3ccc(Cl)c(S(=O)(=O)N4CCOCC4)c3)CC2)cc1 (stereo not given)	-4.8	1.0	-4.8	5753	-3.6
COC(=O)C1=CCCCC(O)=C1C(=O)OC	4.0	-2.0	0.4	2693	4.0
O=C(CN1C(=O)c2ccccc2C1=O)Nc1ccccc1	?	0.0	-3.0	4093	11.6
O=C(c1sc2ccccc2c1Cl)N1CCC2(CC1)OCCO2	-5.9	-2.7	?	21877*	-1.8
CCOc1nc(-c2ccc(OC)cc2)ccc1-c1noc(-c2ccncc2)n1	-0.3	-2.3	?	23147*	12.3
